TRHR enhancer: TRH receptor (human) allosteric enhancement; P34981; TRHR cells, fluo-8 calcium fluorescence, EC20 TRH enhancement; enhancement, % at 2 µM; hit rate 0.66% among 360,000; AID 493056; in the data active means enhancement above about 30%; further: 0% is about no effect
Target sequence (P34981 whole entry, looked up): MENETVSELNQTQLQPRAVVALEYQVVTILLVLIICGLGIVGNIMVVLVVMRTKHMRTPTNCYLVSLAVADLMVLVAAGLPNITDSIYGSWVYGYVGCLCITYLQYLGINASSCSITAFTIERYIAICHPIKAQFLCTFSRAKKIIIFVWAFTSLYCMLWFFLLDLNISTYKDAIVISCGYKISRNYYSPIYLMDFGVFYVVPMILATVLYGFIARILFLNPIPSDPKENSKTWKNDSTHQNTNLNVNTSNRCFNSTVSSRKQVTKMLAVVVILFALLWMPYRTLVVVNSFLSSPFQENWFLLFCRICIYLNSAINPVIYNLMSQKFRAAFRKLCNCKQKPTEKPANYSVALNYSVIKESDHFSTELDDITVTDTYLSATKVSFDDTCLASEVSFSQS
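Enhancer read-out: after compound pinning and an initial kinetic agonist-mode read, an EC20 of TRH (10 nM final) was injected and fluo-8 calcium signal (Ex 480/Em 530) followed at 1 s/cycle for 100 cycles in TRHR-expressing cells.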
TRPML1 blocker: human mucolipin-1 channel inhibition; Q9GZU1; TRPML1-inducible cells, Ca2+ dye fluorescence, FDSS; stronger effect = lower value; inhibition of EC80 agonist-evoked calcium signal; activity change, negative = inhibition, % (test concentration not listed); hit rate 0.02% among 390,000; AID 624415; in the data active means activity change below about -50%; inconclusive means between about -30% and that limit;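 further: stimulus is agonist 54-4 at its EC80 concentration; on the % scale 0 is the no-effect control and ±100 the full control effect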
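Tet-induced TRPML1-DL cells loaded with Ca8 no-wash calcium dye were read kinetically on FDSS. Compound addition was followed by EC80 agonist 54-4 (4 uM final); inhibition was read over 110 s.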
TRHR agonist: TRH receptor (human) agonism | hit rate 0.18% among 360,000 | TRHR cells, calcium flux fluo-8, FDSS agonist mode | activation, % at 2 µM | P34981; in the data active means activation above about 30%; further: 0% is about no effect
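Fluo-8-loaded TRHR cells; 10 s baseline, compound added, kinetic Ca2+ fluorescence read 1/s, agonist mode.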
Glioma ERSR ind: inducers of ER stress response in human glioma cells; U87-MG GRP78 promoter luciferase reporter, 16 h; Potency, µM, for inactives: at the top dose activation, actives largely listed as activators; hit rate 0.02% among 420,000; AID 602332; active means well fitted activation curve with a large enough effect; inconclusive means small, poorly fitted or top-dose-only effect; inactive means no such curve, though single readings can be large or run the other way; further: potency means the concentration at half of the fitted maximal effect; series mostly up to about 76 µM; % of control where 0% means no effect; nearly all actives have a fitted effect of over 35% in size
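ERSR induction read as luciferase luminescence (Bright-Glo, 10 min at room temperature) in stably transfected human U87-MG glioma cells exposed to compounds for 16 h, using GRP78 as sensor.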
TRPML1 ag: activates the human TRPML1 channel; Q9GZU1; TRPML1-expressing cells, Ca2+ dye fluorescence, FDSS; activation, % (test concentration not listed); hit rate 0.12% among 410,000; AID 624414; in the data active means activation above about 50%; inconclusive means mostly about 30% to 49%; further: 0% is about no effect
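Tetracycline-induced TRPML1-DL cells are seeded and incubated overnight before loading with a no-wash Ca2+ dye and quencher. Agonist activity is taken from the 110 s fluorescence read following compound pin-transfer on an FDSS, before EC80 54-4 challenge.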
An asterisk follows results filed as active; ? = inconclusive; · = not tested or not shown; ! = not active in a repeat. Sampled rows, rich in hits. Any-hit rate of the full collection: about 0.8%.

SMILES	TRHR enhancer	TRPML1 blocker	TRHR agonist	Glioma ERSR ind	TRPML1 ag
O=S(=O)(NCc1nc(N2CCCC2)c2cc(Cl)ccc2n1)c1ccccc1OC(F)(F)F	·	·	·	-3.0%	·
CC(C)CCOCC(=O)Oc1ccccc1C(=O)O	30.0*	-6.6	0.5	-1.5%	-0.8
COc1cc(C)c(C2NC(=O)c3ccccc3N2)cc1C (configuration not stated)	·	7.7	·	-5.2%	1.5
Cc1nc2c(-c3ccccc3)c(C)nn2c(SCC(N)=O)c1Cc1ccccc1	34.3*	-5.0	0.4	-2.3%	-1.0
CC(NC(=O)C1CCOCC1)c1nnc2n1CCN(Cc1cc3c(cc1Cl)OCO3)CC2 (configuration not stated)	·	·	·	-5.6%	·
Cc1nc(SCC(=O)CC(=O)OC(C)C)c(C#N)c(C)c1C	-4.1	-1.0	0.0	1.7%	71.2*
O=C(NC(=S)NNC(=O)c1ccc(Cl)cc1Cl)c1cccnc1	5.6	19.3	-0.2	0.6%	0.1
Cc1cccc(CNC(=O)c2ccc(NC(=O)C3=CSCCO3)cc2)c1	0.9	-4.8	-0.3	8.7%	0.7
O=C1c2cccc3c(O)ccc(c23)C(=O)N1Cc1ccco1	33.2*	-18.7	234.9*	-2.6%	99.2*
c1ccc(Cn2nnc3c(N4CCC5(CC4)OCCO5)ncnc32)cc1	-2.2	-7.3	-0.1	-4.4%	0.7
NC(=O)c1c(NC(=O)C2COc3ccccc3O2)sc2c1CCN(Cc1ccccc1)C2 (configuration not stated)	0.7	1.9	37.8*	-3.4%	1.2
CC1CC(C)CN(CCOCCSc2ccccc2)C1 (configuration not stated)	-4.8	21.2	0.2	-0.5%	-0.1
O=c1c2cccc3c(N4CCOCC4)ccc(c32)c2nc3ccccc3n12	3.2	·	51.1*	·	·
CCOc1ccc(Nc2c(S(=O)(=O)c3ccc(C)cc3)cnc3ccc(F)cc23)cc1	1.5	-13.0	0.1	-4.3%	63.1*
O=C(C[C@H]1C/C=C\C[C@H](NC(=O)OCC2c3ccccc3-c3ccccc32)C(=O)O[C@H](c2ccccc2)CNC1=O)N[C@H](CO)Cc1ccccc1	·	-1.6	·	28.2µM*	-0.1
Cc1ccc(NC(=O)c2c(F)cccc2Cl)cc1NS(C)(=O)=O	38.3*	-12.0	-0.4	-3.7%	0.0
CCOC(=O)c1c(NC(=O)c2ccc(S(=O)(=O)N(C)C3CCCCC3)cc2)sc2c1CCN(C(C)C)C2	0.3	-2.7	31.5*	-1.8%	23.0
COc1cc(/C=C2\SC(=S)N(NC(=O)c3ccncc3)C2=O)ccc1O	-1.9	·	13.1	-1.7%	·
COC(=O)CNc1c(-c2ccccc2)nc2ccc(Br)cn12	38.4*	3.0	-2.4	-1.6%	1.6
O=C(CNC(=O)c1ccc(C(F)(F)F)cc1)OC(C(=O)Nc1cc(C(F)(F)F)ccc1Cl)c1ccccc1 (configuration not stated)	-3.5	·	1.9	·	·
O=C(Nc1cccnc1)c1ccccc1Oc1ccccc1	-3.1	-2.4	0.0	-2.7%	-1.1
COC(=O)[C@@H]1CCCN1C(=O)c1c(OC)cc(=O)n2c1CCN(Cc1ccc3c(c1)CCO3)CC2	·	·	·	-2.9%	·
Cc1cnc(SCC2CCCO2)nc1C1CCCN(C(=O)c2ccc(S(N)(=O)=O)cc2)C1 (configuration not stated)	·	·	·	1.1%	·
O=C(Nc1nc(-c2ccccc2)cs1)c1cccc(S(=O)(=O)N2CCN(Cc3ccccc3)CC2)c1	36.6*	-26.8	0.3	0.3%	2.3
CCC1C(=O)NCCN1Cc1ccc2c(c1)CN(Cc1ccc(F)c(OC)c1)CCO2 (configuration not stated)	·	·	·	-3.1%	·
Cc1cnc(C(=O)NCc2c(C)ncc3c2CCN(C(=O)/C=C/c2cccs2)C3)cn1	·	·	·	-2.8%	·
CC1CCCCN1S(=O)(=O)c1ccc(C(=O)N2CCOCC2)cc1 (configuration not stated)	33.0*	-3.0	-2.0	-4.3%	1.0
COc1ccc(/C=C/C(=O)Nc2ccc(-c3nnc4n3CCCCC4)cc2)c(OC)c1	34.6*	14.7	-0.3	-3.6%	0.8
Cc1ccc(C)c(Oc2ccc(S(=O)(=O)N3CCN(C)CC3)cn2)c1	-8.4	31.9	-0.3	3.3%	0.3

Screening results from PubChem BioAssay.
